In all, about 8,300 sequences were measured (“log2 fold change of degron read counts, EGFP-low vs EGFP+ sorted cells (limma voom), compound-induced degradation”: median about -1.1, highest 2% from about 3.2 on). The sample as a whole holds a higher share of the highest values than the screen did.
Target: T1, CRBN, Q96SW2
T1 chain: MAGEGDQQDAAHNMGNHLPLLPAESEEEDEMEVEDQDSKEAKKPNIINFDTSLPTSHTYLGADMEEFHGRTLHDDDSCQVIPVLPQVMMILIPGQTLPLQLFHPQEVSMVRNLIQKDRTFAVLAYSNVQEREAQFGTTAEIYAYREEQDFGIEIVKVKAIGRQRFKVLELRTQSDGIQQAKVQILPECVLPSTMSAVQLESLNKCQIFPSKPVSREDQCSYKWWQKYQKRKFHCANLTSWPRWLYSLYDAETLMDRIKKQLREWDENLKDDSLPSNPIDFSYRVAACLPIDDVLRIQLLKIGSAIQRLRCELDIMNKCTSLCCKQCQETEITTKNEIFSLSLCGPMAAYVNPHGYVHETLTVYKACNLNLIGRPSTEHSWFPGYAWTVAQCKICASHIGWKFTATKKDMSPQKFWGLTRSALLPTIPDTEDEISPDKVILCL
Assay: log2 fold change of degron read counts, EGFP-low vs EGFP+ sorted cells (limma voom), compound-induced degradation; higher = more compound-induced degradation of the degron-EGFP fusion; degrons are variants of IKZF1/3 zinc finger 2; compound dose not given here
Conditions: Jurkat, 18 h

[1] = compound: compound 19 (5-tert-butyl-thalidomide)
[2] = compound: compound 22 (5-morpholino-thalidomide)
[3] = compound: compound 33 (diphenyl IMiD analogue)
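Note: pooled lentiviral library of zinc finger degron-EGFP fusions in mCherry-positive Jurkat cells, FACS-sorted after compound exposure, with degron abundance counted by next-generation sequencing.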

FGCDVCGALFTQKGNLLRHIKL [46F_47G_49D_50V_52G_53A_54L_55F_67L_, Q9UKT9]
log2 fold change of degron read counts [1]: -0.285 | log2 fold change of degron read counts [2]: -1.26 | log2 fold change of degron read counts [3]: 0.277 | log2 fold change of degron read counts (compound: thalidomide): -1.67

FLCNQCGRHFTQKGNLLRHIKL [46F_47L_49N_50Q_52G_53R_54H_55F_67L_, Q9UKT9]
log2 fold change of degron read counts [1]: -2.4 | log2 fold change of degron read counts [2]: -2.59 | log2 fold change of degron read counts [3]: -2.64 | log2 fold change of degron read counts (compound: thalidomide): -2

FSCNVCGAYFTQKGNLLRHIKL [46F_47S_49N_50V_52G_53A_54Y_55F_67L_, Q9UKT9]
log2 fold change of degron read counts [1]: -0.837 | log2 fold change of degron read counts [2]: -0.921 | log2 fold change of degron read counts [3]: 0.627 | log2 fold change of degron read counts (compound: thalidomide): -0.674

FACNQCGRGFTQKGNLLRHIKL [46F_47A_49N_50Q_52G_53R_54G_55F_67L_, Q9UKT9]
log2 fold change of degron read counts [1]: -2.53 | log2 fold change of degron read counts [2]: -2.62 | log2 fold change of degron read counts [3]: -2.49 | log2 fold change of degron read counts (compound: thalidomide): -2.4

FECNQCGATFTQKGNLLRHIKL [46F_47E_49N_50Q_52G_53A_54T_55F_67L_, Q9UKT9]
log2 fold change of degron read counts [1]: -2.51 | log2 fold change of degron read counts [2]: -3.02 | log2 fold change of degron read counts [3]: -2.92 | log2 fold change of degron read counts (compound: thalidomide): -1.69

FICDQCGARFTQKGNLLRHIKL [46F_47I_49D_50Q_52G_53A_54R_55F_67L_, Q9UKT9]
log2 fold change of degron read counts [1]: -2.79 | log2 fold change of degron read counts [2]: -0.912 | log2 fold change of degron read counts [3]: -0.818 | log2 fold change of degron read counts (compound: thalidomide): -1.23

FSCPICGAWFTQKGNLLRHIKL [46F_47S_49P_50I_52G_53A_54W_55F_67L_, Q9UKT9]
log2 fold change of degron read counts [1]: 0.603 | log2 fold change of degron read counts [2]: -0.272 | log2 fold change of degron read counts [3]: 0.788 | log2 fold change of degron read counts (compound: thalidomide): -0.152

FVCNQCGADFTQKGNLLRHIKL [46F_47V_49N_50Q_52G_53A_54D_55F_67L_, Q9UKT9]
log2 fold change of degron read counts [1]: -3.46 | log2 fold change of degron read counts [2]: -3.35 | log2 fold change of degron read counts [3]: -3.82 | log2 fold change of degron read counts (compound: thalidomide): -2.79

FRCEICGRRFTQKGNLLRHIKL [46F_47R_49E_50I_52G_53R_54R_55F_67L_, Q9UKT9]
log2 fold change of degron read counts [1]: -2.67 | log2 fold change of degron read counts [2]: -2.2 | log2 fold change of degron read counts [3]: -1.21 | log2 fold change of degron read counts (compound: thalidomide): -0.634

FSCDQCGAEFTQKGNLLRHIKL [46F_47S_49D_50Q_52G_53A_54E_55F_67L_, Q9UKT9]
log2 fold change of degron read counts [1]: -2.57 | log2 fold change of degron read counts [2]: -3.41 | log2 fold change of degron read counts [3]: -1.87 | log2 fold change of degron read counts (compound: thalidomide): -2.94

FCCPICGRCFTQKGNLLRHIKL [46F_47C_49P_50I_52G_53R_54C_55F_67L_, Q9UKT9]
log2 fold change of degron read counts [1]: -0.609 | log2 fold change of degron read counts [2]: -0.825 | log2 fold change of degron read counts [3]: 0.868 | log2 fold change of degron read counts (compound: thalidomide): 0.188

FVCEICGRPFTQKGNLLRHIKL [46F_47V_49E_50I_52G_53R_54P_55F_67L_, Q9UKT9]
log2 fold change of degron read counts [1]: -1.68 | log2 fold change of degron read counts [2]: -0.932 | log2 fold change of degron read counts [3]: -1.28 | log2 fold change of degron read counts (compound: thalidomide): -0.0354

LCCPICGFKCTQKGNLLRHIKL [46L_47C_49P_50I_52G_53F_54K_55C_67L_, Q9UKT9]
log2 fold change of degron read counts [1]: 1.84 | log2 fold change of degron read counts [2]: 1.91 | log2 fold change of degron read counts [3]: 0.929 | log2 fold change of degron read counts (compound: thalidomide): 2.55

FDCEICGAKFTQKGNLLRHIKL [46F_47D_49E_50I_52G_53A_54K_55F_67L_, Q9UKT9]
log2 fold change of degron read counts [1]: 2.14 | log2 fold change of degron read counts [2]: 0.278 | log2 fold change of degron read counts [3]: -2.01 | log2 fold change of degron read counts (compound: thalidomide): 1.01

FQCEICGAKFTQKGNLLRHIKL [46F_47Q_49E_50I_52G_53A_54K_55F_67L_, Q9UKT9]
log2 fold change of degron read counts [1]: 0.93 | log2 fold change of degron read counts [2]: 2.95 | log2 fold change of degron read counts [3]: 0.278 | log2 fold change of degron read counts (compound: thalidomide): 3.46

FYCEICGAKFTQKGNLLRHIKL [46F_47Y_49E_50I_52G_53A_54K_55F_67L_, Q9UKT9]
log2 fold change of degron read counts [1]: 3.9 | log2 fold change of degron read counts [2]: 3.84 | log2 fold change of degron read counts [3]: 1.98 | log2 fold change of degron read counts (compound: thalidomide): 1.59

FFCEICGAKFTQKGNLLRHIKL [46F_47F_49E_50I_52G_53A_54K_55F_67L_, Q9UKT9]
log2 fold change of degron read counts [1]: 3.78 | log2 fold change of degron read counts [2]: 3.65 | log2 fold change of degron read counts [3]: 1.37 | log2 fold change of degron read counts (compound: thalidomide): 1.7

FNCEICGAKFTQKGNLLRHIKL [46F_47N_49E_50I_52G_53A_54K_55F_67L_, Q9UKT9]
log2 fold change of degron read counts [1]: 2.53 | log2 fold change of degron read counts [2]: 0.377 | log2 fold change of degron read counts [3]: -1.68 | log2 fold change of degron read counts (compound: thalidomide): 0.453

FSCEICGAKFTQKGNLLRHIKL [46F_47S_49E_50I_52G_53A_54K_55F_67L_, Q9UKT9]
log2 fold change of degron read counts [1]: 3.23 | log2 fold change of degron read counts [2]: 1.96 | log2 fold change of degron read counts [3]: -0.76 | log2 fold change of degron read counts (compound: thalidomide): 1.76

FECEICGAKFTQKGNLLRHIKL [46F_47E_49E_50I_52G_53A_54K_55F_67L_, Q9UKT9]
log2 fold change of degron read counts [1]: 0.521 | log2 fold change of degron read counts [2]: -1.41 | log2 fold change of degron read counts [3]: -0.834 | log2 fold change of degron read counts (compound: thalidomide): 2.62

FLCEICGAKFTQKGNLLRHIKL [46F_47L_49E_50I_52G_53A_54K_55F_67L_, Q9UKT9]
log2 fold change of degron read counts [1]: 0.834 | log2 fold change of degron read counts [2]: -0.868 | log2 fold change of degron read counts [3]: -0.0729 | log2 fold change of degron read counts (compound: thalidomide): 2.07

FCCEICGAKFTQKGNLLRHIKL [46F_47C_49E_50I_52G_53A_54K_55F_67L_, Q9UKT9]
log2 fold change of degron read counts [1]: 3.35 | log2 fold change of degron read counts [2]: 2.52 | log2 fold change of degron read counts [3]: 0.0496 | log2 fold change of degron read counts (compound: thalidomide): 2.53

FHCEICGAKFTQKGNLLRHIKL [46F_47H_49E_50I_52G_53A_54K_55F_67L_, Q9UKT9]
log2 fold change of degron read counts [1]: 2.99 | log2 fold change of degron read counts [2]: 2.33 | log2 fold change of degron read counts [3]: -0.357 | log2 fold change of degron read counts (compound: thalidomide): 0.544

FKCEICGAKFTQKGNLLRHIKL [46F_47K_49E_50I_52G_53A_54K_55F_67L_, Q9UKT9]
log2 fold change of degron read counts [1]: -1.09 | log2 fold change of degron read counts [2]: -3.1 | log2 fold change of degron read counts [3]: -3.06 | log2 fold change of degron read counts (compound: thalidomide): -1.37

FACNICGACFTQKGNLLRHIKL [46F_47A_49N_50I_52G_53A_54C_55F_67L_, Q9UKT9]
log2 fold change of degron read counts [1]: 2.13 | log2 fold change of degron read counts [2]: 1.95 | log2 fold change of degron read counts [3]: 0.735 | log2 fold change of degron read counts (compound: thalidomide): -0.49

FKCEICGRRFTQKGNLLRHIKL [46F_47K_49E_50I_52G_53R_54R_55F_67L_, Q9UKT9]
log2 fold change of degron read counts [1]: -2.87 | log2 fold change of degron read counts [2]: -3.55 | log2 fold change of degron read counts [3]: -3 | log2 fold change of degron read counts (compound: thalidomide): -1.89

FDCSVCGHIFTQKGNLLRHIKL [46F_47D_49S_50V_52G_53H_54I_55F_67L_, Q9UKT9]
log2 fold change of degron read counts [1]: -1.69 | log2 fold change of degron read counts [2]: -1.84 | log2 fold change of degron read counts [3]: -1.76 | log2 fold change of degron read counts (compound: thalidomide): -1.28

FMCPICGAWFTQKGNLLRHIKL [46F_47M_49P_50I_52G_53A_54W_55F_67L_, Q9UKT9]
log2 fold change of degron read counts [1]: -1.26 | log2 fold change of degron read counts [2]: -0.611 | log2 fold change of degron read counts [3]: 1.3 | log2 fold change of degron read counts (compound: thalidomide): -0.221
